Compound activity: PubChem, The Scripps Research Institute Molecular Screening Center
Hits are enriched below; roughly 3.5% of the tested compounds scored in any of these assays.
FBW7 act = activators of human E3 ligase FBW7; AID 1259310; 650,000 tested, 0.13% active; Q969H0; normalized activity (activation), % at 26.1 µM; AlphaScreen FBW7–phospho-cyclin E peptide binding, activator screen; in the data active = normalized activity above about 1.9%;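 note: purified mutant Fbw7 with reduced substrate affinity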
TEAD-YAP inh = TEAD-YAP interaction inhibition; HEK-TIYL cells, TEAD-Gal4/YAP UAS-luciferase luminescence; inhibition, % at 9.12 µM; 640,000 tested, 1.4% active; AID 1259422; in the data active = inhibition above about 32%;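 note: 0% = median of test compound wells and 100% = reference inhibitor wells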
MITF inh = inhibitors of human MITF; O75030; 650,000 tested, 0.91% active; inhibition, % at 2.6 µM; AlphaScreen MITF homodimerization, bead proximity signal; in the data active = inhibition above about 50%;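 note: 0% = vehicle wells with protein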
GPR151 activ = activates the human receptor GPR151. 650,000 tested, 1% active. activation, % at 11.2 µM. PathHunter beta-arrestin GPR151 cells, luminescence; in the data active = activation above about 4.9%;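 note: 0% = median of compound wells and 100% = cells with positive control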
Target sequence (Q8TDV0 whole entry, looked up): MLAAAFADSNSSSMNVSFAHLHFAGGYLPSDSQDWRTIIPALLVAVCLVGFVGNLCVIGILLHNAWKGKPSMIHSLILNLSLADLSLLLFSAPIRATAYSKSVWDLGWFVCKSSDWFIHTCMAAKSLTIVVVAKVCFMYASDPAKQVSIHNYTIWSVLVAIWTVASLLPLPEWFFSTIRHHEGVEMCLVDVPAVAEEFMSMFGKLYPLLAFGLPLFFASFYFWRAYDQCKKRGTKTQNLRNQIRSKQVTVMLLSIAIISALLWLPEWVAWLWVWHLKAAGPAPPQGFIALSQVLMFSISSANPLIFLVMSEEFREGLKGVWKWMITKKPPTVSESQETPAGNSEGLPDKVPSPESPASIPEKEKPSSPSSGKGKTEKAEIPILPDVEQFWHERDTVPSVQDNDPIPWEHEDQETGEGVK
GPR151 conf act = confirmation of human GPR151 activators; shares compounds with GPR151 activ; GPR151 PathHunter beta-arrestin cells, luminescence, 90 min; % of EA-reagent control over plate median; activation, % at 11.2 µM; 6,700 tested, under 10 active;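 active = mean percent activation across replicates above the confirmation screen cutoff of 4.91%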
GPR119 ag = GPR119 activation, counter-screen for GPR151 activators. shares compounds with GPR151 activ. GPR119 PathHunter beta-arrestin cells, luminescence, 90 min; 0 = compound-well median, 100 = enzyme-acceptor control. activation, % at 11.2 µM. 6,700 tested, 0.3% active. AID 1508611;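 active = mean percent activation in the counterscreen above 29.09%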;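 note: counterscreen on off-target GPR119 to flag nonselective hits from the GPR151 activator screen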
Starred values were filed as active, the others as inactive; / = not tested or not shown; ! = a repeat was not active.

SMILES	FBW7 act	TEAD-YAP inh	MITF inh	GPR151 activ	GPR151 conf act	GPR119 ag
CC(C)CNc1nnnc2c1cnn2-c1ccccc1	0.0	-38.9	-2.9	9.6*	0.7	3.5
c1ccc(CN2CCC(Nc3ncc(-c4cccs4)cn3)CC2)cc1	-0.2	-10.4	-3.3	6.8*	-0.1	3.8
Cc1cccc(C(=O)Nc2ncc(S(=O)(=O)c3ccc([N+](=O)[O-])cc3)s2)c1	-0.2	-5.6	-4.2	4.9*	0.2	7.8
Cn1cnnc1SCCNC(=O)c1ccc(OCC(=O)C2CC2)cc1	0.1	0.5	7.2	6.9*	-0.4	12.4
CCN(Cc1cnn(C)c1)C(=O)CCc1nnc(CCCc2ccccc2)o1	0.0	-42.6	-5.5	1.0	/	/
Cc1ccc(C(=O)N2CC(=O)Nc3ccccc32)cc1C	-0.2	-5.3	0.4	-0.3	/	/
Cc1cc(Nc2cc(F)ccc2C)n2nc(C)nc2n1	0.2	14.7	16.1	7.1*	-0.9	-6.3
CCCCCn1c(N)c(C#N)c2nc3ccccc3nc21	0.1	6.2	35.3	8.2*	0.0	2.3
O=c1c2c3c(sc2nc2c4ccccc4c4nnnn4n12)CCCC3	0.0	3.3	5.2	1.6	/	/
COc1cccc(OCC(=O)N2CCc3ccccc32)c1	0.1	14.8	-4.2	-2.9	/	/
COc1cc(NC(=O)/C=C/c2ccco2)ccc1NC(=O)c1ccco1	-0.1	-8.7	3.4	1.0	/	/
O=C(NCCN1CCN(Cc2ccc(Br)cc2)CC1)C(=O)Nc1ccc(Cl)cc1	-0.2	3.8	0.0	-0.1	/	/
CC1CCCC(NC(=O)c2ccc(CNS(=O)(=O)c3ccc(F)cc3)cc2)C1C (configuration not stated)	-0.2	-5.2	-2.7	6.3*	0.0	-10.4
CN1CCN(C(=O)CN(c2cccc(Cl)c2)S(=O)(=O)c2ccc(Cl)cc2)CC1	-0.1	-3.0	11.4	0.6	/	/
O=C1N2CN(C(c3ccccc3)c3ccccc3)CN=C2SC1(CO)CO	-0.2	4.6	17.2	7.7*	-0.8	-6.0
O=C1CCCC2=C1C(c1ccc(O)c(Cl)c1)C1=C(CCCC1=O)O2	-0.1	34.5*	-13.5	7.4*	-0.2	0.6
CC(=O)N1CCc2cc(Br)cc(S(=O)(=O)N3CCC(O)(c4cccc(C(F)(F)F)c4)CC3)c21	0.3	2.1	-2.5	4.9*	-0.6	11.3
CN1C(=O)OC2(C)CCc3ccccc3C12C (configuration not stated)	0.0	5.2	-10.1	5.0*	0.1	7.7
COc1cc(C2C(C(=O)OC3CCCCC3)=C(C)NC3=C2C(=O)CC(C)(C)C3)cc(OC)c1OC (configuration not stated)	0.1	-5.0	-8.6	12.4*	-0.3	6.2
CCOc1ccc(C(=O)NCCCCCC(=O)O)cc1	0.0	20.1	12.3	-0.6	/	/
CCN1CCN(C2=NS(=O)(=O)C(c3ccc(C)cc3)=C2C)CC1	0.1	-1.2	11.9	11.7*	0.2	7.8
CCOC(=O)c1ccc(NC(=O)CCSc2ccc(C)cc2)cc1	0.2	-1.8	18.6	-0.4	/	/
CC(Cc1ccccc1)NC(=O)c1ccccc1[N+](=O)[O-] (configuration not stated)	0.1	-27.3	-7.0	2.8	/	/
CCOC(=O)N1CCC(NC(=O)c2ccc(N3CC4CC(C3)c3cccc(=O)n3C4)c(NC(=O)c3ccncc3)c2)CC1 (configuration not stated)	-0.2	-4.7	-1.5	4.9*	-0.8	-12.1
O=C(Nc1ccccc1-c1nc2ccccc2[nH]1)C1COc2ccccc2O1 (configuration not stated)	0.0	-2.6	-5.2	-0.4	/	/
Cc1cc2ccccc2n1CCNC(=O)c1ccc(Br)cc1	-0.1	-12.7	0.7	5.0*	-0.4	6.8
COc1ccc(S(=O)(=O)N2CCCC2C(=O)Nc2ccc(S(=O)(=O)NC(=O)c3ccccc3)cc2)cc1 (configuration not stated)	0.0	-7.5	2.8	-0.1	/	/
CC(=O)c1cccc(NC(=O)CSc2nnc(-c3ccoc3C)n2Cc2ccccc2)c1	-0.2	9.2	4.6	0.0	/	/
Cc1cc(C)nc(NNS(=O)(=O)c2ccc(Cl)cc2)n1	-0.1	0.3	4.0	5.9*	1.5	6.8
